# Test results from PubChem BioAssay AID504332 (National Center for Advancing Translational Sciences (NCATS), 2011).
# In all, about 350,000 compounds went through this assay and about 31,000 (8.9%) were called active. Where a call stands in place of a potency, no number is given. Roughly 15% stayed inconclusive and do not appear here. The sample as a whole holds a higher share of actives than the screen did. Unmarked numbers belong to inactive results. Calls come from the whole dose curve; as a rule, active = well fitted inhibition curve with a large enough effect; inconclusive = small, poorly fitted or top-dose-only effect; inactive = no such curve, though single readings can be large or run the other way.
# Target: Histone-lysine N-methyltransferase EHMT2 (Homo sapiens) (UniProt Q96KQ7)
# Assay: qHTS Assay for Inhibitors of Histone Lysine Methyltransferase G9a; note: nearly all actives have a fitted effect of over 75% in size
# Conditions: G9a H3K9 monomethylation, AlphaScreen, 2 h; series mostly up to 59 µM
# Text: Methylated lysines, on the N-terminal tails of histone proteins serve as epigenetic markers to recruit factors that can then modify local chromatin structure to lead to functional consequences. G9a and other members of the SUV39 family of the SET domain-containing superfamily of histone lysine methyltransferases (HMT) have been identified to specifically methylate Lys9 of histone H3 (H3K9). G9a catalyzes the mono- and di-methylation of H3K9 in mammalian euchromatic regions, where the resulting H3K9me2 is indicative of transcriptional repression. […] The inhibition of G9a will result in transcriptional activation and work synergistically with DNA methyltransferase and histone deacetylase inhibitors, to kill cancer cells. This qHTS assay for identification of G9a inhibitors is a chemiluminescence based AlphaScreen (PerkinElmer). Methylation of biotinylated-histone peptide is measured through specific antibody-based detection, in conjunction with streptavidin-coated donor and anti-IgG antibody-coated acceptor beads. The method is particularly well suited for detection of inhibitors acting by the desired histone peptide competitive mechanism and is applicable to testing other HMTs. Although AlphaScreen has significant advantages with its utility in a variety of epigenetic target assays, the primary screening data provided in this deposition should be used with caution due to the prevalence of screening artifacts. An AlphaScreen counterscreen is highly recommended to be run against any putative actives to eliminate non specific artifacts. Alternatively, one can use other AlphaScreen assays in PubChem to filter out promiscuous hits. Quinn et al. A chemiluminescence-based method for identification of histone lysine methyltransferase inhibitors. Mol Biosyst 6(5): 782-8. 2010. PMID: 20567762 [2] Baell,Holloway. New substructure filters for removal of pan assay interference compounds (PAINS) from screening libraries and for their exclusion in bioassays. J Med Chem. 53(7):2719-40. 2010. PMID: 20131845 NIH Molecular Libraries Probe Production Network [MLPCN] NIH Chemical Genomics Center [NCGC] Structural Genomics Consortium (SGC) NIH Grant: 5U54 MH084681-02
# To each well of a 1,536w plate, 2ul of HMT enzyme (final 20nM) were added, using a nanoliter dispenser. The G9a- and GLP-inhibitor BIX-01294 (CID: 25150857) are used as an intraplate control, with a 16-point titration in duplicate. A Kalypsys pin-tool transferred 23nl of library compound solution in DMSO to each well. Following a 15 min incubation of enzyme with compounds at room temperature, 1ul mixture of b-H3K9 peptide substrate (final 500nM) and SAM cofactor (final 20uM) were added. Reactions were allowed to proceed at room temperature for 2 hours. Methylated b-H3K9 peptide product was detected with 0.5 ug/mL rabbit polyclonal anti-monomethyl histone H3K9 antibody (Abcam Inc., Cambridge, MA) and 20 ug/mL each streptavidin-coated donor and anti-rabbit IgG acceptor AlphaScreen beads. Antibody and beads were added in a 1ul dispense, for a final volume of 4ul, and plates were incubated, protected from the light, for 10 min at room temperature. Microplates were then read on an EnVision multilabel plate reader using the 1,536 plate HTS AlphaScreen aperture (excitation time 80 ms, measurement time 240 ms).
# Potency is the fitted concentration of half-maximal effect.
# Chain of Histone-lysine N-methyltransferase EHMT2 (Homo sapiens) (Q96KQ7 913-1193 limits assumed): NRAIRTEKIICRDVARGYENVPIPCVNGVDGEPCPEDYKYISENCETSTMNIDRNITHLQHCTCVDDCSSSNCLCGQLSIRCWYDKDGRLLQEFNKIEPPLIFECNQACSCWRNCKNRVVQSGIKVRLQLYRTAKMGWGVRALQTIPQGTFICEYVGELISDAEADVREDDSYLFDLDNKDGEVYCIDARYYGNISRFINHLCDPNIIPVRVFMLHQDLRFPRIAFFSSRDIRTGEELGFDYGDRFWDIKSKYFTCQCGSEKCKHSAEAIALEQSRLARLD
SMILES,Potency,"activity, negative = inhibition"
CCOc1cc(N2CCOCC2)c(OCC)cc1NC(=O)COc1cccc2cccnc12,inactive,
CC(=O)c1sc(NC(=O)C2=NN(c3ccccc3)C(=O)CC2)nc1C,25.1 µM (active),
CCOc1cccc(NC(=O)C2CCCN(S(=O)(=O)c3ccc(OC)cc3)C2)c1 (stereo unspecified),inactive,
Cc1ccc(Cl)cc1NC(=O)/C(C#N)=C\c1cn(Cc2ccc(F)cc2)c2ccccc12,inactive,
CC(=O)N1CCSc2ccc(S(=O)(=O)N3CCC(C)CC3)cc21,inactive,
FC(F)(F)Oc1ccc(NC(=S)NCc2ccccc2)cc1,inactive,
COc1ccc(CCn2c(=N)c(C(=O)NCC3CCCO3)cc3c(=O)n4cccc(C)c4nc32)cc1OC (stereo unspecified),inactive,
COc1ccc(NC(=O)CSc2nc3ccccc3[nH]2)cc1,inactive,
O=S(=O)(Nc1ccc2nc(-c3ccco3)[nH]c2c1)c1ccccc1,31.6 µM (active),
O=C(c1ccc(Cl)c(S(=O)(=O)N2CCCCC2)c1)N1CCCCCC1,,28.7% [at 102 µM]
Cc1cccc(C(=O)NCCc2nc3ccccc3n2Cc2ccccc2Cl)c1,inactive,
Cc1ccc(NC(=O)C2CC(c3ccc(F)cc3)=NO2)cc1 (stereo unspecified),inactive,
CC(C)C(=O)Nc1c(O)c2ccccc2[nH]c1=O,inactive,
CCn1c(SCC(=O)NCc2ccco2)nnc1-c1ccc(N)cc1,inactive,
CSCCC1NC2(C(=O)Nc3ccc(Cl)cc32)[C@@H]2C(=O)N(C3CCCC3)C(=O)[C@H]12 (stereo partly specified),50.1 µM (active),
Cc1cc2nc(SCCN3CCOCC3)[nH]c2cc1C,inactive,
COc1ccccc1-c1nc(SC)n[nH]1,inactive,
FC(F)(F)c1ccc2nnc(-c3c(Cl)cccc3Cl)n2c1,44.7 µM (active),
COc1ccc(-c2nc(CN3CCC(C(=O)NCCN(CC(C)C)CC(C)C)CC3)c(C)o2)cc1OC,inactive,
COc1ccc(-c2nc3sc(CCNS(=O)(=O)c4ccc(F)c(C)c4)c(C)n3n2)cc1,inactive,
COc1cc(C2NC(=O)NC(c3ccccc3)=C2C(C)=O)c(Br)cc1OCC(N)=O (stereo unspecified),inactive,
CN1C(=O)c2ccccc2Sc2ccc(NC(=O)Cc3ccc(Cl)cc3)cc21,inactive,
Cc1cccc(OCC(O)Cn2c(N3CCCCC3)nc3c2c(=O)[nH]c(=O)n3C)c1 (stereo unspecified),inactive,
O=C(c1ccc(Cn2cc([N+](=O)[O-])cn2)o1)N1CCCC1,inactive,

SMILES,Potency,"activity, negative = inhibition"
COc1ccc(C2NC(=O)N(C)C(C)=C2[N+](=O)[O-])cc1 (stereo unspecified),,-2.62% [at 102 µM]
Cc1ccccc1OCc1nc2c3cnn(-c4ccccc4F)c3ncn2n1,inactive,
CCN(CC)c1ccc2cc(C(N)=O)/c(=N\NC(=O)c3ccncc3)oc2c1,inactive,
O=C(c1cccnc1NCc1ccccc1)N1CCOCC1,inactive,
COc1ccc2oc(C(=O)NCC(Cc3ccccc3)N(C)C)c(C)c2c1 (stereo unspecified),inactive,
COc1ccc(NC(=O)CSc2ncnc3[nH]ncc23)cc1,inactive,
O=C(NCc1ccccc1)C1CCN(S(=O)(=O)c2ccc3[nH]c(=O)ccc3c2)CC1,inactive,
CCCn1c(=O)c2[nH]c(C3CCCC3)nc2n(CCC)c1=O,inactive,
COc1cc2ccccc2cc1C(=O)Nc1ccc(NC(=O)c2cccs2)cc1,inactive,
COc1ccc(NC(=O)c2sc3nc(-c4cc5cccc(OC)c5oc4=O)[nH]c(=O)c3c2C)cc1,inactive,
Cc1ccccc1CN1C(=O)c2ccccc2Sc2ccc(C(=O)NCCCN3CCOCC3)cc21,inactive,
Cc1cccc(NC(=O)CSc2nc3c([nH]c4ccccc43)c(=O)n2-c2cc(C)cc(C)c2)c1,inactive,
CCN(CC(=O)Nc1ccc(Cl)c(S(=O)(=O)N(C)C)c1)Cc1nc2ccccc2c(=O)[nH]1,39.8 µM (active),
CC(=O)c1ccc(NC(=O)C2CCCN2S(=O)(=O)c2cccs2)cc1 (stereo unspecified),inactive,
COc1cc2ccccc2cc1C(=O)N(CCN(C)C)c1nc2c(F)cccc2s1,44.7 µM (active),
Cc1ccc(C(=O)CN2C(=O)NC3(CCc4ccccc43)C2=O)c(C)c1 (stereo unspecified),,3.17% [at 102 µM]
Cc1nonc1C(=O)N/N=C/c1ccc(O)cc1,inactive,
O=c1[nH]oc(O)c1-c1ncc(C(F)(F)F)cc1Cl,44.7 µM (active),
Cc1ccccc1CNC(=O)C(=O)NCC(c1cccs1)S(=O)(=O)c1cccs1 (stereo unspecified),inactive,
CCN1CCC(N(Cc2ccc(F)cc2)C(=O)Nc2cc(C)ccc2C)CC1,inactive,
Cc1cccc(N(Cc2ccccc2)C(=O)c2cc(S(=O)(=O)N3CCOCC3)ccc2F)c1,inactive,
O=C(CN1CCCCCC1)Nc1ccc(Cl)cc1F,inactive,
COc1ccc(/C=C2/C(=O)N(c3ccccc3)N=C2C)c(OC)c1,20 µM (active),
Cc1cc(OCC(=O)N2CCN(c3ncccn3)CC2)ccc1Cl,inactive,

SMILES,Potency,"activity, negative = inhibition"
COc1ccc(C=C(C#N)C#N)c(CSc2ccccn2)c1,inactive,
COc1cc(C(=O)NCCS(=O)(=O)N2CCN(c3ccccc3)CC2)cc(OC)c1OC,inactive,
Oc1c(C(c2ccco2)N2CCC3(CC2)OCCO3)sc2ncnn12 (stereo unspecified),35.5 µM (active),
CCC(C)CCN1CCN=C1N(C)C (stereo unspecified),,2.04% [at 2.33 µM]
CC(=O)Nc1ccc(OCC(O)CN2CCN(c3ccccc3Cl)CC2)cc1 (stereo unspecified),inactive,
N#Cc1ccc(N2Cc3ccccc3/C2=N/C(=O)Nc2ccc(Cl)cc2)cc1,inactive,
CCOC(=O)C1CCCN(CC(=O)Nc2cc(C)c3c(=O)oc4ccccc4c3n2)C1 (stereo unspecified),inactive,
c1ccc(-c2cc(-c3ccccc3)[nH]n2)cc1,,26.9% [at 102 µM]
Cc1cc(OCCN2CCCC2)ccc1C(C)C,8.91 µM (active),
COC(=O)[C@@]12CCCN1[C@H](c1ccc(-c3ccc(F)cc3)c(OC)c1)[C@H]1C(=O)N(C)C(=O)[C@H]12,,17.2% [at 2.33 µM]
CCCNC(=O)C1CCC(Cn2c(=O)c3sccc3n(Cc3ccccc3F)c2=O)CC1 (stereo unspecified),inactive,
Cc1ccccc1Nc1nn2c(=O)c3ccc(C(=O)NCCc4ccc(Cl)cc4)cc3nc2s1,inactive,
COc1cccc(N2CC(NC(=O)/C=C\c3ccccc3)CC2=O)c1 (stereo unspecified),inactive,
COc1ccc2[nH]c3ccc(OC)cc3c2c1,50.1 µM (active),
COc1ccc(CNC(=O)CN(c2ccc(OC)c(Cl)c2)S(=O)(=O)c2ccc(C)cc2)cc1,inactive,
CC(C)(C)c1ccc(OC2=CS(=O)(=O)c3ccccc32)cc1,inactive,
CCCOc1ccc(NC(=O)CC2C(=O)N(C)C(=S)N2Cc2ccc3c(c2)OCO3)cc1 (stereo unspecified),inactive,
COCCn1c(SC(C)C(=O)NC2CC2)nnc1-c1cccc(C)c1 (stereo unspecified),28.2 µM (active),
Cc1cc2ccccc2n2c(SCC(=O)N3CCN(C(=O)c4ccco4)CC3)nnc12,inactive,
CCOc1ccc(-n2nc3ccc(NC(=O)c4ccc(OC)c(Cl)c4)cc3n2)cc1,inactive,
CC(C)c1c(O)nc(SCCOc2ccc(Cl)cc2)[nH]c1=O,inactive,
Cc1cccc(NC(=O)c2nc(S(=O)(=O)Cc3ccccc3)ncc2Cl)c1,39.8 µM (active),
COC(=O)c1cccc(C(=O)N2CCC(CCC(=O)NCc3ccc(F)cc3)CC2)c1,inactive,
Cc1cc(C)c2oc(-c3cccc(NC(=O)c4cccc(F)c4)c3C)nc2c1,inactive,

SMILES,Potency,"activity, negative = inhibition"
Cc1cc(=O)n2[nH]c(-c3cccc(Cl)c3)cc2n1,inactive,
COc1ccc(-c2cc(C3CCN(c4ncccc4[N+](=O)[O-])CC3)[nH]n2)cc1,50.1 µM (active),
COc1ccc(NC(=O)CSc2nc(N)c(-c3ccccc3)c(=O)[nH]2)cc1,inactive,
CCOC(=O)c1ccc(NC(=O)Cc2cccs2)cc1,inactive,
CCn1c(=O)c(=O)n(CC)c2cc(N3CCCCC3)c(NC(=O)c3ccc(Cl)cc3)cc21,,1.91% [at 12.7 µM]
Cc1cc(C)c(OCCN2CC(C)OC(C)C2)c(Br)c1 (stereo unspecified),8.91 µM (active),
S=C(NCc1ccco1)Nc1ccc2c(c1)OCCO2,44.7 µM (active),
COc1ccccc1CCC(=O)NNC(=O)c1ccncc1,,7.45% [at 102 µM]
O=C(Cn1c(-c2cccs2)cc2ccccc21)NCCc1ccc(Cl)cc1,inactive,
O=C(c1cnc(Cl)c(Cl)c1)N1CCN(S(=O)(=O)c2ccc(F)cc2)CC1,,1.49% [at 102 µM]
CCCOc1ccc(/C(O)=C2/C(=O)C(=O)N(CCN(C)C)C2c2ccc(OC)c(OC)c2)cc1 (stereo unspecified),10 µM (active),
O=C(c1ccc(Cl)c([N+](=O)[O-])c1)N1CCN(c2ccccc2)CC1,inactive,
COc1ccccc1-c1cnn2c(N3CCOCC3)cc(C)nc12,,26.6% [at 102 µM]
CC1CN(C(=O)N2CCC(C(=O)NCc3ccco3)CC2)c2cc(Cl)ccc2O1 (stereo unspecified),inactive,
CCCCNC(=O)CSc1nc2cc3c(cc2c(=O)n1CCCCCC(=O)NCc1ccc2c(c1)OCO2)OCO3,inactive,
CCc1ccc(C2C(C#N)=C(N)N(N(C)C)C3=C2C(=O)CCC3)s1 (stereo unspecified),inactive,
Cn1c(=O)c(=O)n(C)c2cc(NC(=O)c3ccccc3Br)ccc21,inactive,
O=C(CN1CCOCC1)Nc1ccccc1,,41.4% [at 12.7 µM]
O=C(N/N=C/c1ccoc1)c1ccc(Cl)cc1Cl,inactive,
COc1ccc(N2CCN(Cc3ccc(Br)s3)CC2)cc1,3.16 µM (active),
CC(=O)c1ccc(NC(c2ccc(F)cc2)c2nnc(-c3ccccc3)o2)cc1 (stereo unspecified),inactive,
COc1ccc(-c2nc(CS(=O)CC(=O)NCc3ccccc3)c(C)o2)cc1OC (stereo unspecified),,-13.1% [at 102 µM]
O=C(COc1ccccc1Cl)Nc1ccccc1C(=O)NC1CC1,,3.29% [at 102 µM]
O=C(CN1CCN(c2ccc(Cl)cc2)CC1)c1ccccc1,8.91 µM (active),
